Reference: PubChem BioAssay (NCI)
The panel holds about 79,000 compounds, 15% with a hit somewhere; the sample as a whole holds those more often. The source made the active and inactive calls. Rule as the data show it: active = growth inhibition above about 70%; inactive = the rest.

Tests used:
[1] = NCI Yeast Anticancer Drug Screen. Data for the rad50 strain (AID 155);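 also: 0% = growth of vehicle-only cultures of the same strain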; details: S. cerevisiae rad50 strain growth inhibition, stronger effect = higher value
In short: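 Vehicle-treated cultures provide the reference for the growth inhibition reported for compound-exposed, repair-deficient yeast.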

[2] = NCI Yeast Anticancer Drug Screen. Data for the mec2-1 strain (AID 157); details: S. cerevisiae mec2-1 strain, stronger effect = higher value
In short: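 Readout is yeast growth inhibition, normalised to vehicle-treated controls, in the mec2-1 strain exposed to compound.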

[3] = NCI Yeast Anticancer Drug Screen. Data for the sgs1 mgt1 strain (AID 161);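 also: 0% = growth of cultures given vehicle only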; details: S. cerevisiae sgs1 mgt1 strain, stronger effect = higher value
In short: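 Percent growth inhibition was derived by comparing compound-exposed mutant yeast with vehicle-exposed cultures. The strain carries alterations in DNA damage repair.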

[4] = NCI Yeast Anticancer Drug Screen. Data for the cln2 rad14 strain (AID 165);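 also: 0% = growth equal to vehicle treated cultures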; details: S. cerevisiae cln2 rad14 strain, stronger effect = higher value
In short: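 Relative to vehicle controls, growth inhibition of compound-treated cln2 rad14 yeast was recorded.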

[5] = NCI Yeast Anticancer Drug Screen. Data for the bub3 strain (AID 167); details: S. cerevisiae bub3 mutant strain, stronger effect = higher value
In short: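 Mutant yeast screening strain plus compound; vehicle-treated cultures serve as the 0% inhibition reference.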

[6] = NCI Yeast Anticancer Drug Screen. Data for the mlh1 rad18 strain (AID 175); details: S. cerevisiae mlh1 rad18 strain growth inhibition, stronger effect = higher value
In short: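 Test agents were incubated with a yeast strain of defined genotype (DNA damage repair defect). Inhibition of growth was derived by comparison with vehicle-exposed cultures.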

[7] = at 5.0 µM (retest, dose inferred, filed as 0.5)
[8] = at 50.0 µM (retest, dose inferred, filed as 5.0)

Measured: growth inhibition

CC12OOC(c3ccccc31)c1c2ccc2ccccc12 (stereo not given)
inactive: [1]; [7] 62%
active: [1]; [8] 98% | [1]; at 50.0 µM 86% | [2]; [7] 94% | [2]; [8] 99% | [2]; at 50.0 µM 93.5% | [3]; [7] 92% | [3]; [8] 99% | [3]; at 50.0 µM 90% | [4]; [7] 71% | [4]; [8] 99% | [4]; at 50.0 µM 88.5% | [5]; [7] 97% | [5]; [8] 97% | [5]; at 50.0 µM 90.5% | [6]; [7] 90% | [6]; [8] 97% | [6]; at 50.0 µM 90.2%

CC(=O)O[C@H]1CCC2[C@@H]3CCC4Nc5oncc5C[C@]4(C)C3CC[C@@]21C (stereo not given in full)
inactive: [1]; [7] -6% | [1]; at 50.0 µM 51% | [2]; [7] 4% | [2]; at 50.0 µM 8.35% | [3]; [7] -3% | [3]; [8] 53% | [3]; at 50.0 µM 16.6% | [4]; [7] -10% | [5]; [7] -17% | [5]; [8] 68% | [5]; at 50.0 µM 17.9% | [6]; [7] 12%
active: [1]; [8] 81% | [2]; [8] 75% | [4]; [8] 73% | [4]; at 50.0 µM 70% | [6]; [8] 91% | [6]; at 50.0 µM 84.5%

C[C@]12CC[C@H]3[C@@H](CCC4=CC(=O)CC[C@@H]43)[C@@H]1CC[C@@H]2OC(=O)N(CCCl)N=O
inactive: [1]; [7] 44% | [2]; [7] 43% | [3]; [7] 67% | [4]; [7] 68% | [6]; [7] 39%
active: [1]; [8] 95% | [1]; at 50.0 µM 84.8% | [2]; [8] 97% | [2]; at 50.0 µM 85.3% | [3]; [8] 97% | [3]; at 50.0 µM 83.2% | [4]; [8] 96% | [4]; at 50.0 µM 79% | [5]; [7] 72% | [5]; [8] 96% | [5]; at 50.0 µM 85.7% | [6]; [8] 94% | [6]; at 50.0 µM 85%

O=C(O)C(F)(F)C(F)(F)C(=O)O
inactive: [1]; [7] 8% | [1]; [8] -3% | [1]; at 50.0 µM 0.35% | [2]; [7] 3% | [2]; [8] 0% | [2]; at 50.0 µM -1.4% | [3]; [7] -5% | [3]; [8] -2% | [3]; at 50.0 µM 4.8% | [4]; [7] 6% | [4]; [8] 1% | [4]; at 50.0 µM -16.1% | [5]; [7] 5% | [5]; [8] 26% | [5]; at 50.0 µM -3.15% | [6]; [7] 5% | [6]; [8] -2% | [6]; at 50.0 µM 5.25%

Cc1cc(CCN)c(C)c2c1sc1ccccc12
inactive: [1]; [7] 21%
active: [1]; [8] 99% | [1]; at 50.0 µM 99.7% | [2]; [7] 92% | [2]; [8] 100% | [2]; at 50.0 µM 94.3% | [3]; [7] 89% | [3]; [8] 100% | [3]; at 50.0 µM 99.7% | [4]; [7] 98% | [4]; [8] 99% | [4]; at 50.0 µM 89% | [5]; [7] 97% | [5]; [8] 99% | [5]; at 50.0 µM 95.1% | [6]; [7] 81% | [6]; [8] 100% | [6]; at 50.0 µM 99.7%

O=[N+]([O-])/C=C/c1cccc(F)c1
active: [1]; [8] 99% | [1]; at 50.0 µM 99.5% | [2]; [8] 99% | [2]; at 50.0 µM 99.7% | [3]; [8] 99% | [3]; at 50.0 µM 99.6% | [4]; [8] 99% | [4]; at 50.0 µM 99.3% | [5]; [8] 98% | [5]; at 50.0 µM 99.5% | [6]; [8] 99% | [6]; at 50.0 µM 99.4%
inactive: [1]; [7] 40% | [2]; [7] 30% | [3]; [7] 29% | [4]; [7] 10% | [5]; [7] 18% | [6]; [7] 59%

O=[N+]([O-])O.c1ccc([As+](c2ccccc2)(c2ccccc2)c2ccccc2)cc1
inactive: [1]; [7] 26% | [2]; [7] 43% | [3]; [7] 21% | [4]; [7] 7% | [5]; [7] 16% | [6]; [7] 24%
active: [1]; [8] 96% | [1]; at 50.0 µM 97% | [2]; [8] 99% | [2]; at 50.0 µM 97.9% | [3]; [8] 98% | [3]; at 50.0 µM 97% | [4]; [8] 92% | [4]; at 50.0 µM 97.6% | [5]; [8] 97% | [5]; at 50.0 µM 97% | [6]; [8] 96% | [6]; at 50.0 µM 95.8%

c1ccc2c(c1)[O][Sn][O]2
active: [1]; at 50.0 µM 98.8% | [2]; at 50.0 µM 99.2% | [4]; at 50.0 µM 98.8% | [5]; at 50.0 µM 99.4% | [6]; at 50.0 µM 99%
inactive: [1]; [7] 0% | [1]; [8] 6% | [2]; [7] 1% | [2]; [8] 3% | [3]; [7] -1% | [3]; [8] 1% | [3]; at 50.0 µM 39.8% | [4]; [7] 0% | [4]; [8] -1% | [5]; [7] -1% | [5]; [8] 2% | [6]; [7] 1% | [6]; [8] 3%

CN(C)c1ccc(/C=C/c2cc3scc(-c4ccccc4)[n+]3c3ccccc23)cc1
active: [1]; [8] 87% | [1]; at 50.0 µM 98.7% | [2]; [8] 99% | [2]; at 50.0 µM 99.5% | [3]; [8] 99% | [3]; at 50.0 µM 99.4% | [4]; [8] 98% | [4]; at 50.0 µM 99% | [5]; [8] 97% | [5]; at 50.0 µM 99% | [6]; [8] 99% | [6]; at 50.0 µM 99.2%
inactive: [1]; [7] -2% | [2]; [7] 4% | [3]; [7] -1% | [4]; [7] -3% | [5]; [7] 18% | [6]; [7] 14%

CCCCCCCCc1ccc(OCCN(CCCl)CCCl)cc1
active: [1]; [8] 99% | [1]; at 50.0 µM 98.7% | [2]; [8] 100% | [2]; at 50.0 µM 99.4% | [3]; [8] 99% | [3]; at 50.0 µM 99.1% | [4]; [8] 99% | [4]; at 50.0 µM 99.3% | [5]; [8] 99% | [5]; at 50.0 µM 99.2% | [6]; [8] 99% | [6]; at 50.0 µM 99.2%
inactive: [1]; [7] 3% | [2]; [7] -23% | [3]; [7] -130% | [4]; [7] -2% | [5]; [7] -4% | [6]; [7] 4%
